Measurements as given in PubChem BioAssay AID686978 (National Center for Advancing Translational Sciences (NCATS), 2013).
Hit rate of the full screen: of about 420,000 compounds, about 64,000 (15%) were called active. Not shown: some 27% with an inconclusive outcome. These entries were drawn from the full list. A number with no mark means an inactive call. Calls follow the shape of the dose curve; as a rule, active = well fitted inhibition curve with a large enough effect; inconclusive = small, poorly fitted or top-dose-only effect; inactive = flat fitted curve, though single readings scatter.

Assay: qHTS for Inhibitors of human tyrosyl-DNA phosphodiesterase 1 (TDP1): qHTS in cells in absence of CPT; also: nearly all actives have a fitted effect of over 55% in size
Conditions: DT40 Tdp1-/- hTDP1 cells, no CPT, ATP luminescence, 48 h; activity change, negative = growth inhibition: at 46.2 µM (top of the series)
Procedure, shortened: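 A cellular qHTS used chicken DT40 cells lacking endogenous Tdp1 but carrying stably transfected human TDP1. Compounds were applied without camptothecin, and cell growth kinetics were judged by ATP-dependent luminescence after ≥48 hr.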
% is scaled to controls: 0 for no effect and ±100 for the full control effect; potency is read from the fitted curve at half-maximal effect.

| Compound | activity change, negative = growth inhibition | Potency |
| --- | --- | --- |
| CN1CCCC(OC(=O)COc2ccc(Br)cc2)C1 (configuration not stated) | 6.51% | – |
| CCc1ccc(NC(=O)CCNS(=O)(=O)c2cccs2)cc1 | -2.67% | – |
| O=C(N/N=C/c1ccoc1)c1ccc(Cl)cc1Cl | 13.7% | – |
| c1ccc(-c2nnc3n2NC(c2ccc4c(c2)OCO4)S3)cc1 (configuration not stated) | -7.07% | – |
| CCc1nc2ccc(C(=O)N3CCC(O)(Cc4ccccc4)CC3)cn2c1N(C)C(=O)Cc1ccccc1 | -26.2% | – |
| CCOc1cc2[nH]c(=S)n(Cc3ccc(C(=O)NCCOC)cc3)c(=O)c2cc1OCC | -12.9% | – |
| C=CCNC(=O)C1CC=CCC1C(=O)O (configuration not stated) | -1.68% | – |
| CCOC(=O)c1cccc(NC(=O)c2cc(CN3CCCC3)on2)c1 | 0.305% | – |
| CC(=O)Oc1cccc(C(=O)Nc2ccccc2NC(=O)c2cccc(OC(C)=O)c2)c1 | -21.2% | – |
| O=C(Nc1ccccc1)N1CCC(C(=O)N2CCN(Cc3ccccc3)CC2)CC1 | -18.5% | – |
| Cc1cc(C)cc(C(=O)NC(CC(N)=O)c2ccc(N3CCC(N4CCCCC4)CC3)c([N+](=O)[O-])c2)c1 (configuration not stated) | 3.31% | – |
| COc1cccc(CN(C)C(=O)CC[C@H]2O[C@@H](n3cnc4c(NC(=O)c5ccccc5)ncnc43)[C@H](O)[C@@H]2O)c1 | -11.4% | – |
| CNC[C@H](CC1CCCCC1)NC[C@H](NCCC1CCCC1)[C@H](C)O | – | 20.6 µM (active) |
| CCCCn1c(N)c(N(CCC(C)C)C(=O)c2ccc([N+](=O)[O-])o2)c(=O)[nH]c1=O | -25.2% | – |
| CCCCc1nc(NCc2ccccc2)c(C#N)c2c1CCCC2 | -19.1% | – |
| O=C(NCC(=O)N1CCN(c2ccccc2F)CC1)c1cccs1 | 6.86% | – |
| CCn1c(C)cc(=O)cc1-c1ccc(Cl)cc1 | 2.38% | – |
| CC(=O)N1CCN(c2cccc(C)c2C)CC1 | -2.67% | – |
| O=C(COc1ccccc1O)NC1CCCC1 | -8.81% | – |
| Cc1ccc(SCCC(=O)Nc2cc(C)on2)cc1 | 1.17% | – |
| CCNC(=S)N(CCN(CC)CC)Cc1cc2cc3c(cc2[nH]c1=O)OCCO3 | -29.6% | – |
| CC(CCn1cccn1)NC(=O)CCc1nnc(CCc2ccccc2)o1 (configuration not stated) | 13.7% | – |
| c1ccc(Cn2nnc3c(N4CCCCC4)ncnc32)cc1 | – | 8.91 µM (active) |
| O=C(CNC(=O)c1ccco1)NNC(=O)c1ccc(Br)cc1 | 17.5% | – |
| COc1ccc(C)cc1NC(=O)CSc1cccc[n+]1[O-] | -5.31% | – |
| CCOC(=O)Cc1cc(=O)[nH]c(=O)[nH]1 | -0.765% | – |

| Compound | activity change, negative = growth inhibition | Potency |
| --- | --- | --- |
| CC1(C(=O)Nc2cccc3c2CCCC3)CCN1C(=O)CCc1ccc(Cl)cc1Cl (configuration not stated) | – | 23.1 µM (active) |
| C#CCOc1ccccc1/C=C1/C(=O)ON=C1C | – | 14.6 µM (active) |
| Cc1nc2c(OCC(=O)C(C)(C)C)cccn2c1N(C)Cc1cccs1 | -75% | – |
| COCCNC(=O)c1onc(CSc2cccc(C)c2)c1C(=O)O | -8.38% | – |
| N#CCSc1nn(-c2ccc(F)cc2)c(=S)s1 | -15.7% | – |
| COC(=O)c1cc(NC(=O)c2nn(C)c(=O)c3ccccc23)cc(C(=O)OC)c1 | – | 6.51 µM (active) |
| OC(CNC1CCCC1)COc1ccc(F)cc1 (configuration not stated) | -3.38% | – |
| COC(=O)c1cccc(NC(=O)CN2CCC(NC(=O)c3cc(OC)c(OC)c(OC)c3)CC2)c1 | – | 16.4 µM (active) |
| O=C(NNC(=O)c1ccccc1O)c1ccccc1O | – | 2.91 µM (active) |
| Cc1cc(/C=N/NC(N)=O)c(C)n1C1CCCCC1 | 2.04% | – |
| O=C(CCn1c(=O)oc2ccccc21)Nc1ccon1 | -1.36% | – |
| O=C(CCS(=O)(=O)c1ccccc1)NC1CCCC1 | 22% | – |
| COc1ccc(OC)c(-c2noc(N3CCN(c4cc(Cl)ccc4C)CC3)n2)c1 | – | 25.9 µM (active) |
| Cc1cc(=O)oc(C)c1C(=O)NC1CC(C)(C)NC(C)(C)C1 | -1.14% | – |
| COc1ccc(OC)c(NC(=O)CC(Cc2ccccc2OC)C(=O)O)c1 (configuration not stated) | – | 11.2 µM (active) |
| Cc1cccc(CN2CCC(n3nccc3NC(=O)c3ccccc3C)CC2)n1 | 0.0568% | – |
| COc1cc(F)c(C2=CC(=O)CC(C)(C)C2)cc1F | -29.6% | – |
| Cc1nn(-c2cc(Cl)ccc2N)c(=O)c2ccccc12 | -14.5% | – |
| COc1ccc(Cc2nc(-c3ccccn3)no2)cc1OC | 7.04% | – |
| CCn1ccnc1C[C@@H]1COc2ccccc2O1 | -21.8% | – |
| CSc1ncnc2sc(C)c(C)c12 | -11.7% | – |
| COc1ccc(-c2nc(SCC(=O)N3CCCC3)n[nH]2)cc1 | -14.3% | – |
| CC1CC(C)CN(c2oc(-c3ccc(OCc4ccc(Cl)cc4)cc3)nc2C#N)C1 (configuration not stated) | -8.16% | – |
| Cc1cc(NC(=O)CSc2ncc(C(=O)Nc3ccc(Cl)cc3)c(=O)n2C)no1 | – | inactive |
| CNC(=O)N1c2ccccc2C=Cc2ccccc21 | -7.48% | – |
| O=C(Nc1ccccc1)c1ccc2c(c1)OCCCO2 | -2.63% | – |

| Compound | activity change, negative = growth inhibition | Potency |
| --- | --- | --- |
| CCCCN1CC(COCc2ccccc2)OCCS1(=O)=O (configuration not stated) | -27.9% | – |
| COc1cc2ccccc2cc1C(=O)Nc1ccc(NC(=O)c2cccs2)cc1 | – | 20.6 µM (active) |
| CC(=O)Nc1cc(C(=O)NCc2ccc(F)cc2)ccc1Sc1ccc(F)cc1 | -96.8% | – |
| CCOC(=O)CSc1nc2sc3c(c2c(=O)[nH]1)CC(C)(C)OC3 | -25.4% | – |
| COc1ccc(C#Cc2c(-c3ccc(OC)cc3)oc3ccc(-c4ccc5c(c4)OCO5)cc23)cc1 | -5.09% | – |
| CCc1nnc(NS(=O)(=O)c2ccc(NS(=O)(=O)c3ccccc3)cc2)s1 | -8.83% | – |
| CC1CCc2c(nc3ncnn3c2Nc2ccc(OC(F)(F)F)cc2)C1 (configuration not stated) | – | 20.6 µM (active) |
| Cc1cc(C)c(S(=O)(=O)c2cc(F)ccc2C)c(=O)[nH]1 | -0.186% | – |
| COC(=O)N1CCC2(CCCN(Cc3ccccc3OC)C2)CC1 | -0.23% | – |
| C=CCn1c(SCc2ccc(Cl)c(Cl)c2)nnc1C(CO)NC(=O)c1ccc(OC)cc1 (configuration not stated) | – | 20.6 µM (active) |
| CCOC(=O)C1CCCN(C(=O)c2cccc(S(=O)(=O)N3CCOCC3)c2)C1 (configuration not stated) | -11% | – |
| C=CCN1CN(S(=O)(=O)c2ccc(OC)cc2)c2nc3ccccc3nc21 | 11.2% | – |
| O=C(NCCC1=CCCCC1)c1ccc(-n2cncn2)cc1 | 10.9% | – |
| O=C(CN1C(=O)CCS(=O)(=O)c2ccccc21)NCc1ccc(F)cc1 | -17.2% | – |
| CC1CN(S(=O)(=O)c2ccc(C(=O)NN3CCN(C)CC3)cc2)CC(C)O1 (configuration not stated) | 4.66% | – |
| COCCN(C(=O)CC1CCCCC1)c1c(N)n(CC(C)C)c(=O)[nH]c1=O | 0.685% | – |
| O=C(CN1CCN(C(=O)c2ccco2)CC1)Nc1ccc(Cl)c(C(F)(F)F)c1 | – | 16.4 µM (active) |
| O=C(Cc1cccc2ccccc12)NCCC1=CCCCC1 | – | 29.1 µM (active) |
| O=C(NC1CCCC1)C1c2ccccc2OCC(=O)N1CC(F)(F)F (configuration not stated) | -22.1% | – |
| CC(=O)NS(=O)(=O)c1ccc2c(c1)Cc1cc(S(=O)(=O)NC(C)=O)ccc1-2 | -11% | – |
| NC(=O)C1CCN(C(=O)COc2ccc3c4c(c(=O)oc3c2)CCC4)CC1 | 3.58% | – |
| CN(c1ccc(OCC(=O)NC2=NCCS2)cc1)S(=O)(=O)c1ccc(F)cc1 | -12.9% | – |
| Cc1ccc(-c2nc(-c3cccnc3)sc2CC(=O)Nc2ccc(C)c(Cl)c2)cc1 | – | 23.1 µM (active) |
| CN1CCN(Cc2nc3cc(NC(=O)COc4ccc([N+](=O)[O-])cc4)ccc3n2C)CC1 | 17.7% | – |
| CCCCCCNC(=O)O[C@H]1CN(C(=O)OC(C)C)N(C(=O)OC(C)C)[C@@H]2CN(S(=O)(=O)c3ccc(C)cc3)C[C@]12O | – | 16.4 µM (active) |
| CSc1nnc(-c2ccc(C(F)(F)F)cn2)o1 | -0.821% | – |

| Compound | activity change, negative = growth inhibition | Potency |
| --- | --- | --- |
| O=C(CSc1ncn[nH]1)N/N=C/c1ccc(F)cc1 | -2.04% | – |
| CCC(=O)Nc1ccccc1-c1nc2ccccc2n(CC(=O)Nc2ccc(C)c(C)c2)c1=O | -29% | – |
| CC(C)(C)c1ccc(CN2C(=O)c3ccccc3S2(=O)=O)cc1 | – | 20.6 µM (active) |
| CCOC(=O)C1=CC[C@@H](c2ccncc2)N(S(=O)(=O)c2ccc(C)cc2)C1 | – | 23.1 µM (active) |
| COC(=O)C(C)n1cnc2c(nnn2-c2ccc(F)cc2)c1=O (configuration not stated) | -4.65% | – |
| COc1ccc(-c2cn3nc(N4CCC(C(=O)Nc5cccc(C)c5C)CC4)sc3n2)cc1 | – | 11.6 µM (active) |
| CC(C)n1cnc2c(Nc3cccc(Cl)c3)nc(N(CCO)CCCO)nc21 | – | 14.6 µM (active) |
| CC1Cc2ccccc2N1C1=CC(=O)CC(C)(C)C1 (configuration not stated) | 3.77% | – |
| O=C1CCC(=O)N1CCOP1(=O)COc2ccccc2OC1 | -3.6% | – |
| Cc1ccc(Cl)cc1N1CCN(C(=O)c2cn(C)c3ccc(S(=O)(=O)N(C)C4CCCCC4)cc3c2=O)CC1 | -27.4% | – |
| O=C(CSCc1c(F)cccc1Cl)NCC1CCCO1 (configuration not stated) | -9.7% | – |
| O=C(CNC(=O)COc1ccccc1)NCCc1ccccn1 | 5.28% | – |
| Cc1csc(NC(=O)c2ccc(-c3ccc(Cl)cc3Cl)o2)n1 | – | 5.17 µM (active) |
| COc1cccc(Nc2nnc(SCC(=O)N3CC(=O)Nc4ccccc43)s2)c1 | -29.2% | – |
| CCN(CC(=O)Nc1cc(Cl)ccc1C)C(=O)Cn1c(=O)cnc2ccccc21 | 4.61% | – |
| CC1(OC(=O)CCc2ccccc2)C(=O)C=C2C=C(c3ccc(C#N)cc3)N(CCc3ccccn3)C=C2C1=O (configuration not stated) | -15.3% | – |
| Cc1nc2ccccn2c1C(=O)NN=C1CCN(C)CC1 | 12% | – |
| COc1ccc(NC(=O)c2cnc(Nc3ccc(C)c(Cl)c3)c3ccccc23)cc1OC | 10.1% | – |
| CCCN(CC(=O)Nc1ccccc1C)C(=O)c1cc(=O)[nH]c2ccccc12 | -16.5% | – |
| Cc1ccc(-c2csc(NC(=O)c3cnccn3)n2)cc1C | -9.21% | – |
| CC(C)NC(=S)N1CCN(S(C)(=O)=O)CC1 | – | inactive |
| Cc1ccc(Cn2c(=O)n(-c3ccc(C)cc3)c(=O)c3c2c2cc(C)ccc2n3C)cc1 | -13.4% | – |
| CCOC(=O)C1=C(c2ccccc2)NC(=O)NC1c1cc(OC)c(OC)cc1OC (configuration not stated) | -9.62% | – |
| CCN(CC)CCCC(C)Nc1ccnc2cc(Cl)ccc12 (configuration not stated) | – | 0.794 µM (active) |
